In the library only some 7.7% were active in any assay of this set; here they are far more common.
FBPA Giardia inh: Giardia lamblia aldolase inhibition. purified Giardia FBPA. Potency, µM (doses to about 59.6 µM), for the others: at the top dose activity, negative = inhibition, hits mostly inhibitors. 0.71% of 290,000 active. AID 2451; note: potency is the fitted concentration of half-maximal effect; nearly all actives have a fitted effect of over 55% in size
Target sequence (A8B2U2 whole entry, looked up): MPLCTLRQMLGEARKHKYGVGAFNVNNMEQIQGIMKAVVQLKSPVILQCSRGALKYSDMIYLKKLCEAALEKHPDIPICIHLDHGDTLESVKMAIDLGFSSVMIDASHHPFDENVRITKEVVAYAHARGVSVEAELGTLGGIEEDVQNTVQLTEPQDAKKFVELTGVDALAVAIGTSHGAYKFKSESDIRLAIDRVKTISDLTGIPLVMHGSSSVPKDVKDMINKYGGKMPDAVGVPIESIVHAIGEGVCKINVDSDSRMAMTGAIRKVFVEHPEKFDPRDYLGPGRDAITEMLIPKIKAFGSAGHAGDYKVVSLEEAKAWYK
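40 nM FBPA preincubated 10 min at RT with compound (up to 57.5 uM final), then substrate plus GAPDH/TPI/NAD/arsenate coupling and diaphorase/resazurin added. Fluorescence read after 20 min at RT, 525/598 nm.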
FMDV inh: antivirals against foot and mouth disease virus; FMDV antiviral cell-based qHTS; Potency, µM (doses to about 57.9 µM), without a hit: at the top dose activity change, negative = inhibition, usual class: inhibitors; 1.2% of 410,000 active; calls by dose curve; tested in HEK293T cells; note: read-out not given here; potency is the fitted concentration of half-maximal effect; nearly all actives have a fitted effect of over 45% in size
RE007 growth inh: less growth of the S. pombe RE007 Vpr strain; 0.21% of 360,000 active; Potency, µM (titrated, usually from 92.2 µM), inactives show top-dose activity change, negative = less growth, actives largely listed as inhibitors; S. pombe RE007 Vpr strain, BacTiter-Glo ATP luminescence, 24 h; active = well fitted falling curve with a large enough effect; inconclusive = small, poorly fitted or top-dose-only effect; inactive = no such curve, though single readings can be large or run the other way; note: potency is the fitted concentration of half-maximal effect; nearly all actives have a fitted effect of over 50% in size
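Fission yeast RE007 carrying one integrated HIV-1 vpr copy, seeded at OD 0.01 in PMG+AL medium with 23 nL pinned compound. Grown 24 h at 30 degrees; viability read by BacTiter-Glo luminescence after 5 min.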
TbPYK inhibitor: inhibitors of Trypanosoma brucei pyruvate kinase; TbPYK enzyme, Kinase-Glo Plus ATP luminescence, 45 min; Potency, µM (doses to about 76.8 µM), inactives show at the top dose activity, negative = inhibition, actives largely listed as inhibitors; Q57TT1; 0.12% of 410,000 active; note: potency is the fitted concentration of half-maximal effect; nearly all actives have a fitted effect of over 50% in size
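ADP (130 uM final) triggers the TbPYK reaction after compound addition; incubation is 45 min at room temperature. Kinase-Glo Plus is then added and luminescence imaged. Normalized data are fitted to concentration-effect curves.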
Sm TGR block: blocks Schistosoma mansoni thioredoxin glutathione reductase; Q962Y6; purified TGR, DTNB reduction, TNB absorbance 405 nm; Potency, µM (highest dose often 114 µM), for the others: at the highest dose activity change, negative = inhibition, usual class: inhibitors; 3% of 360,000 active; AID 485364; note: potency is the fitted concentration of half-maximal effect; nearly all actives have a fitted effect of over 60% in size
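Kinetic colorimetric format: TGR-catalysed, NADPH-driven DTNB reduction monitored via TNB absorbance. Enzyme dispensed at 20 nM; compound exposure 15 min at room temperature before reaction start.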
HCMV antiviral: blocks human cytomegalovirus replication. HFF cells, HCMV-luciferase reporter, 72 h; stronger effect = lower value. activity change, negative = inhibition, % at 57.5 µM. 4.5% of 410,000 active. AID 1259415; in the data active = activity change below about -60%; inconclusive = no clear call, values can overlap the other calls; inactive = above about -39%
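Compounds were evaluated in HFFs infected with an HCMV luciferase reporter virus (MOI 1 PFU/cell). Luciferase in lysates collected 72 h post infection served as the replication measure.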
* marks the source's active call; other numbers are inactive results; ? = inconclusive; nt = no result shown; [ ] = dose if it differs, or a comment. Unless noted, calls come from the whole dose curve; as a rule, active = well fitted curve in the direction sought with a large enough effect; inconclusive = small, poorly fitted or top-dose-only effect, or another doubt; inactive = no such curve, though single readings can be large; an effect the other way counts as inactive or inconclusive. % is set by controls: 0 for no effect and ±100 for the full control effect.

SMILES | FBPA Giardia inh | FMDV inh | RE007 growth inh | TbPYK inhibitor | Sm TGR block | HCMV antiviral
Cc1cc(C)c(Cn2c3ccccc3c3cnn(CC(=O)N4CCCCCC4)c(=O)c32)c(C)c1 | nt | -5% | nt | 4% | -7% | 5
Cc1ccc2c(C)c(C(=O)Nc3nnc(C)s3)oc2c1 | 0% | 30% | 4% | 0% | 4% | -99*
CN(C)c1ccc(CN(Cc2ccco2)C(=O)c2ccc(F)cc2)cc1 | nt | -17% | nt | 3% | 2% | -39
COc1cccc(NC(=S)Nc2ccc(Br)cc2Cl)c1 | -9% | 1% | 4% | -1% | 22µM* | 32
CCc1ccn2cc(-c3cc(-c4ccccc4)no3)nc2c1 | -7% | 3.2µM* | -18% | -7% | 26% | -95*
CCOc1ccccc1NC(=O)COC(=O)COc1c(Cl)cc(Cl)c2ccc(C)nc12 | nt | -5% | -3% | 5% | nt | 0
CCOC1=C2[C@H](c3ccc(CC)cc3)N(S(=O)(=O)c3ccc(C)cc3)C[C@H]2C(C#N)(C#N)C(C#N)(C#N)C1 | nt | 35µM* | 0% | -8% | nt | -74*
COc1ccc(Nc2nc(N3CCN(S(C)(=O)=O)CC3)nc3ccccc23)c(OC)c1 | 7% | -9% | 1% | -1% | 9% | 13
COc1cc2c(cc1OC)C(C)N(C(=O)c1cc3n(n1)C(C(F)(F)F)CC(c1ccco1)N3)CC2 (configuration not stated) | ? | -27% | -14% | 3% | 25µM* | 10
CO/N=C/NC(=O)Cc1cn(-c2ncc(C(F)(F)F)cc2Cl)c2ccccc12 | 0% | ? | 17% | -2% | -19% | -36
Cc1cccnc1CN1CCN(C(=O)c2cc(COc3ccc4ncccc4c3)on2)CC1 | 0% | 13µM* | -29% | -6% | -2% | -83*
Cc1ccc(-c2ccc(CCC(=O)O)n2CC(=O)O)cc1 | 23% | nt | -8% | -2% | 18µM* | nt
O=C(CCCn1c(=O)[nH]c2cc(Cl)ccc2c1=O)NCCCN1CCN(c2ccc(F)cc2)CC1 | 9% | ? | -7% | 3% | -4% | -62*
CC#CC(=O)N[C@H]1CC[C@@]23CCCN2C(=O)CCC[C@H]3[C@H]1Cc1ccccc1 | nt | nt | nt | nt | nt | -14
O=C(NCc1ccccc1F)C(=O)NCC(c1cccs1)S(=O)(=O)c1cccs1 (configuration not stated) | nt | -6% | nt | -11% | ? | -11
COc1ccc(CCNc2nc(-c3sc(C)nc3C)cs2)cc1OC | ? | 25µM* | 6% | 8% | 0% | -29
COc1ccc(CSCCc2n[nH]c(=S)n2-c2ccccc2)cc1 | 4% | -19% | 12% | 3.2µM* | 4% | -22
O=C(CCl)N1CCN(C(=O)C2COc3ccccc3O2)CC1 (configuration not stated) | nt | ? | -1% | -7% | nt | -8
CCOc1cc(C(=S)N2CCOCC2)ccc1OS(=O)(=O)c1ccc(NC(C)=O)cc1 | 6% | nt | 9% | 5% | 10% | -83*
C=CCN(c1ccccc1)S(=O)(=O)c1cccc(C(=O)Nc2nc3ccccc3[nH]2)c1 | 16% | 22µM* | 31% | -11% | -8% | -8
C#C[C@]1(O)CC[C@@H]2[C@H]3CCc4cc(OC)ccc4[C@@H]3CC[C@@]21C | 0%[21.7 µM] | nt | nt | nt | nt | nt
Cc1ccc2cc(CN(CC3CCCO3)S(=O)(=O)c3ccccc3)c3nnnn3c2c1 (configuration not stated) | 2% | 51% | 10% | -4% | 7% | 0
Cc1ccc(-c2cc(C(=O)N3CCN(S(=O)(=O)c4ccc(Br)s4)CC3)[nH]n2)c(C)c1 | nt | ? | nt | 0% | 2% | 6
CC(C)Oc1cccc(C(=O)NC(=S)Nc2ccc(N3CCN(C)CC3)cc2)c1 | -12% | -3% | 10% | -1% | 45µM* | -16
CCOC(=O)CC1C(=O)NCCN1C(=O)c1cc2c(=O)n3ccccc3nc2s1 (configuration not stated) | ? | nt | nt | nt | -5% | nt
SMILES | FBPA Giardia inh | FMDV inh | RE007 growth inh | TbPYK inhibitor | Sm TGR block | HCMV antiviral
Cc1ccc(S(=O)(=O)CCC(=O)Nc2ccccc2N2CCCC2)cc1 | nt | -25% | -10% | 1% | -24% | -19
Cc1c(C(=O)N2CCC(c3nc4ccccc4s3)CC2)oc2ccc(Cl)cc12 | nt | -16% | nt | 1% | 0% | 8
COC(=O)[C@H]1[C@H](CO)[C@H]2Cn3c(cccc3=O)[C@H]2N1Cc1ccccc1F | nt | nt | nt | nt | nt | 4
O=S(=O)(Nc1ccc(O)c(Sc2nc3ccccc3s2)c1)c1ccc(F)cc1 | 2% | ? | -2% | -1% | -18% | 19
Cc1ccc(/C=N/NS(=O)(=O)c2ccc([N+](=O)[O-])cc2)o1 | -9% | 30% | -15% | -17% | -32% | -33
O=C(CSCc1ccc(Cl)cc1)N/N=C/c1ccccc1 | 18µM* | -1% | 47% | -1% | 3% | -21
O=C(O)c1cccc(NCc2ccncc2)c1 | 0% | nt | nt | nt | -4% | -61*
O=C(Nc1ccccc1)N[C@H]1CC[C@@]23CCCN2C(=O)CCC[C@H]3C1Cc1ccccc1 (some centres not stated) | nt | nt | nt | nt | nt | -17
CC(C(=O)c1ccc(-c2ccccc2)cc1)[n+]1cccc(C(N)=O)c1 (configuration not stated) | -1% | 1% | -18% | 9% | -22% | 5
O=C(CCSc1ccccn1)c1ccccc1 | -27% | ? | 25µM* | -9% | 0% | 19
Cc1ccc(C(=O)N(Cc2cc3cccc(C)c3nc2N(C)C)CC2CCCO2)cc1 (configuration not stated) | nt | -5% | nt | nt | nt | nt
COc1cccc(-n2c(Cn3nc(C(F)(F)F)cc3C)n[nH]c2=S)c1 | -13% | -22% | nt | 4µM* | 15% | ?
COc1cc(NC(=O)c2nnn(CC(=O)Nc3cc(C)ccc3C)c2N)cc(OC)c1 | nt | 0% | nt | 0% | -2% | -70*
N#CCC(=O)Nc1ccc(C(=O)OCC(=O)NC(=O)Cc2ccccc2)cc1 | nt | 47% | 15% | -6% | -16% | -13
CC1CCc2cc(F)ccc2N1C(=O)CCl (configuration not stated) | -7% | 14µM* | 1% | -15% | 5.6µM* | nt
CN1CCN(c2ccc3sc(-n4ccc5ccccc54)nc3c2)CC1 | nt | ? | 5% | 3% | nt | -104*
Cc1ccc(S(=O)(=O)c2nc(NCCN(C)C)sc2Cl)cc1 | 8% | -21% | 12% | -3% | -19% | ?
O=C(Nc1ccc(S(=O)(=O)N2CCCC2)cc1)c1ccc(CN2CCOCC2)cc1 | -3% | 16µM* | 12% | -5% | -10% | -81*
